# Results: article PMC7862700, “An all-to-all approach to the identification of sequence-specific readers for epigenetic DNA modifications on cytosine”
# Assays:
# Assay in all cases: DAPPL (digital affinity profiling via proximity ligation, sequencing); 10 mM Tris-HCl pH 7.5, 50 mM NaCl, 1 mM DTT, 4% glycerol, room temperature, 30 min; GST-TFs on glutathione beads, 16-mer random dsDNA library, 0.1% formaldehyde crosslink after washing; high values mean tight binding
# FLI1 = target: T1, FLI1 (Homo sapiens, UniProt Q01543 1-452); settings: protein: recombinant; tags: N-terminal GST; dsDNA, one strand shown
# T1 sequence: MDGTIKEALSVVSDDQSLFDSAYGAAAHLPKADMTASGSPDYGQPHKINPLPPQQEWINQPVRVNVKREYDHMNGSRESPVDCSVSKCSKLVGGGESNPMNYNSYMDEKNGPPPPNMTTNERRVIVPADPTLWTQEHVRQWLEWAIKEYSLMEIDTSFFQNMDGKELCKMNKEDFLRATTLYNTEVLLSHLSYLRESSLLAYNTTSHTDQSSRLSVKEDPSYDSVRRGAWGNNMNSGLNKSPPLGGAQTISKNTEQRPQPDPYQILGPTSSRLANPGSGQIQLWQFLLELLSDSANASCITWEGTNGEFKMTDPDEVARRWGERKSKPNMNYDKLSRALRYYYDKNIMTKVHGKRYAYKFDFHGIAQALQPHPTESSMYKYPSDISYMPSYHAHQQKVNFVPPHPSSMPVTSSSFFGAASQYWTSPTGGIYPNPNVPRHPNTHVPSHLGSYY
# Method in brief: (§1)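 GST fusions of human transcription factors were expressed in yeast and captured with glutathione beads. Once given DNA barcodes and pooled alongside a tag-only sample, they were incubated for 30 min at room temperature with 200 nmole of a random double-stranded 16-mer DNA library in Tris/NaCl/DTT/glycerol buffer, then washed, crosslinked (0.1% formaldehyde), proximity-ligated, PCR-amplified and sequenced on an Illumina NextSeq500. The binding signal of each hexamer is its read frequency for a factor divided by its frequency for the tag-only sample.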
# ELK1 = target: T2, ELK1 (Homo sapiens, UniProt P19419 1-428); settings: protein: recombinant; tags: N-terminal GST; dsDNA, one strand shown
# T2 sequence: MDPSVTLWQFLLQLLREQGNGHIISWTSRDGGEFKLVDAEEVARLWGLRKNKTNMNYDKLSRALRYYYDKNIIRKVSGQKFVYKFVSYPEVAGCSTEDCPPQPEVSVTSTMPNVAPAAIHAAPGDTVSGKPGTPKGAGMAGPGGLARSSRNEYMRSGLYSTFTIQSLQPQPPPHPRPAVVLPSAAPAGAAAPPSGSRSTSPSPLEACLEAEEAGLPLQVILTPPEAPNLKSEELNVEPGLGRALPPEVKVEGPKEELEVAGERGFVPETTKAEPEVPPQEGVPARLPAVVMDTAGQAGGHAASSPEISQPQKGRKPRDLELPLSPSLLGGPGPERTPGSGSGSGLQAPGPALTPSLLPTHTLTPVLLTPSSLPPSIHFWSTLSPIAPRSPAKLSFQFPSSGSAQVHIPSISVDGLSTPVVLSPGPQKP
# Method in brief: as §1
# GABPA = target: T3, GABPA (Homo sapiens, UniProt Q06546 1-454); settings: protein: recombinant; tags: N-terminal GST; dsDNA, one strand shown
# T3 sequence: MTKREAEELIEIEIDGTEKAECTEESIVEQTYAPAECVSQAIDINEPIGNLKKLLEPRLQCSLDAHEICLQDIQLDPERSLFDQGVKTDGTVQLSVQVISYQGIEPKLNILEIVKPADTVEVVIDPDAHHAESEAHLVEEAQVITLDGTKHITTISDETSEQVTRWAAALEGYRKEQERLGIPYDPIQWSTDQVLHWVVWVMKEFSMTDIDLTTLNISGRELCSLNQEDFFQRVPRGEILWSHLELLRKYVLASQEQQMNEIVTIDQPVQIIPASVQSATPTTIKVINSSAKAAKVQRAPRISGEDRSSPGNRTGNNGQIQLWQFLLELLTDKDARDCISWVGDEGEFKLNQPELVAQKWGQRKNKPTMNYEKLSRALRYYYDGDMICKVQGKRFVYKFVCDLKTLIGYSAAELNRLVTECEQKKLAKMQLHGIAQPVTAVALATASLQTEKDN
# Method in brief: as §1
# ERG = target: T4, ERG (Homo sapiens, UniProt P11308 1-479); settings: protein: recombinant; tags: N-terminal GST; dsDNA, one strand shown
# T4 sequence: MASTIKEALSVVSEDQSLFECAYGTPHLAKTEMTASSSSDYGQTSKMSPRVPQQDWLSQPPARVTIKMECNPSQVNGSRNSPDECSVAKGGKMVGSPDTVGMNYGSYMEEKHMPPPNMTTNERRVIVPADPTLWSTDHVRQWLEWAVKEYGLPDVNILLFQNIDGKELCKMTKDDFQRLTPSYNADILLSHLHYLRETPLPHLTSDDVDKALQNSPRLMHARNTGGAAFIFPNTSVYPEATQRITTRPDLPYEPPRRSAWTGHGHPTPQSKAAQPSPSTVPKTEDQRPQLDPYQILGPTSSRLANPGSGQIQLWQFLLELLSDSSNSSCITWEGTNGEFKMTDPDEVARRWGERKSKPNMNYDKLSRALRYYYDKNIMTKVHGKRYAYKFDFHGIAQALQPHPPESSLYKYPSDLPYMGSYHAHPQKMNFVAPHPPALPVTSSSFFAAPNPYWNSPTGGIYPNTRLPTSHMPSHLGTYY
# Method in brief: as §1
# ELF1 = ELF1 (Homo sapiens, UniProt P32519 1-619); settings: protein: recombinant; tags: N-terminal GST; dsDNA, one strand shown
# Method in brief: as §1
# EHF = target: T5, EHF (Homo sapiens, UniProt Q9NZC4 1-300); settings: protein: recombinant; tags: N-terminal GST; dsDNA, one strand shown
# T5 sequence: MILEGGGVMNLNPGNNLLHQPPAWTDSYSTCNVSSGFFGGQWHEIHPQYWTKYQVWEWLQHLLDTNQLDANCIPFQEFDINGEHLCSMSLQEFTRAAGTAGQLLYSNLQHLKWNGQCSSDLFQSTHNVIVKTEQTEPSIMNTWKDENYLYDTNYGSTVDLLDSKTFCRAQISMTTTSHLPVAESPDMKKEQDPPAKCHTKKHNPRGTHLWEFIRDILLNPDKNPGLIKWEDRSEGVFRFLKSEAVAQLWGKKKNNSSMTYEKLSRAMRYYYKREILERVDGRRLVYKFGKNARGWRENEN
# Method in brief: as §1
# SPI1 = SPI1 (Homo sapiens, UniProt P17947 1-270); settings: protein: recombinant; tags: N-terminal GST; dsDNA, one strand shown
# Method in brief: as §1
# SPIB = SPIB (Homo sapiens, UniProt Q01892 1-262); settings: protein: recombinant; tags: N-terminal GST; dsDNA, one strand shown
# Method in brief: as §1
# ELK3 = target: T6, ELK3 (Homo sapiens, UniProt P41970 1-407); settings: protein: recombinant; tags: N-terminal GST; dsDNA, one strand shown
# T6 sequence: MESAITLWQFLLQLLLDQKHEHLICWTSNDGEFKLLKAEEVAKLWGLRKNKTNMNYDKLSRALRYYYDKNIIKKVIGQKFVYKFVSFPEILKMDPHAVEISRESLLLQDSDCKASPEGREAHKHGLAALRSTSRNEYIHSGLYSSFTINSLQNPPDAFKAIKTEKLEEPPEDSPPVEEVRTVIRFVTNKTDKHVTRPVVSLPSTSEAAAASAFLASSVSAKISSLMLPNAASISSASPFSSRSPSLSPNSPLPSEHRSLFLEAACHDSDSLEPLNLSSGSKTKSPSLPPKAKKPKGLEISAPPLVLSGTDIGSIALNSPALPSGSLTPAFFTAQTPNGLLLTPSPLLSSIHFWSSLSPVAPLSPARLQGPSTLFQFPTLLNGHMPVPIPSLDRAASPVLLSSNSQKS
# Method in brief: as §1
# FEV = target: T7, FEV (Homo sapiens, UniProt Q99581 1-238); settings: protein: recombinant; tags: N-terminal GST; dsDNA, one strand shown
# T7 sequence: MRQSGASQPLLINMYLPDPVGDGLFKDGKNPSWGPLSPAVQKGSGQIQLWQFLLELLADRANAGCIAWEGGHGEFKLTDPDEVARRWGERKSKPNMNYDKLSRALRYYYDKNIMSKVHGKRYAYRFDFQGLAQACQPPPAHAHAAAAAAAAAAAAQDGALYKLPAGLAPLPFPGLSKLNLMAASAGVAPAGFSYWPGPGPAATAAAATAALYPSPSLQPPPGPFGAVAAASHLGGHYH
# Method in brief: as §1
# ETV5 = ETV5 (Homo sapiens, UniProt P41161 1-510); settings: protein: recombinant; tags: N-terminal GST; dsDNA, one strand shown
# Method in brief: as §1
# HSF1 = HSF1 (Homo sapiens, UniProt Q00613 1-529); settings: protein: recombinant; tags: N-terminal GST; chain copies: 3; dsDNA, one strand shown
# Method in brief: as §1
# SPIC = target: T8, SPIC (Homo sapiens, UniProt Q8N5J4 1-248); settings: protein: recombinant; tags: N-terminal GST; dsDNA, one strand shown
# T8 sequence: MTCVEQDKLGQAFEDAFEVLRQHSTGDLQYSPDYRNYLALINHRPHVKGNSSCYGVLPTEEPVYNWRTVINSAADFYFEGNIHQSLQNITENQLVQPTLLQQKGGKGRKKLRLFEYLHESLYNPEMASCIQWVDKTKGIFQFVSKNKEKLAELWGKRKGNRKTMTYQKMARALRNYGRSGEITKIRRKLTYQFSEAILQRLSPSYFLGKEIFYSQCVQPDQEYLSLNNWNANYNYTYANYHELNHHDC
# Method in brief: as §1
# ELF4 = ELF4 (Homo sapiens, UniProt Q99607 1-663); settings: protein: recombinant; tags: N-terminal GST; dsDNA, one strand shown
# Method in brief: as §1
# ELK4 = target: T9, ELK4 (Homo sapiens, UniProt P28324-2 1-405); settings: protein: recombinant; tags: N-terminal GST; dsDNA, one strand shown
# T9 sequence: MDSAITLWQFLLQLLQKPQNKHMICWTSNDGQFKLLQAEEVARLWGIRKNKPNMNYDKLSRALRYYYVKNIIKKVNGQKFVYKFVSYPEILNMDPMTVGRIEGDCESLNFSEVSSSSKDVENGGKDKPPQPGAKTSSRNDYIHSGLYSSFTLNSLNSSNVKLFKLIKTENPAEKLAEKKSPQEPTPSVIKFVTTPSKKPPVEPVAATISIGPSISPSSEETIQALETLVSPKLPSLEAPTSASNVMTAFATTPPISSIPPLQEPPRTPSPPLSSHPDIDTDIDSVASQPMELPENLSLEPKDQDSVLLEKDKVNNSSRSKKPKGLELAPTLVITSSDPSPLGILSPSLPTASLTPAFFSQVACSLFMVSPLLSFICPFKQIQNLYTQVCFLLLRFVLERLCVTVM
# Method in brief: as §1
# ETV2 = target: T10, ETV2 (Homo sapiens, UniProt O00321 1-342); settings: protein: recombinant; tags: N-terminal GST; dsDNA, one strand shown
# T10 sequence: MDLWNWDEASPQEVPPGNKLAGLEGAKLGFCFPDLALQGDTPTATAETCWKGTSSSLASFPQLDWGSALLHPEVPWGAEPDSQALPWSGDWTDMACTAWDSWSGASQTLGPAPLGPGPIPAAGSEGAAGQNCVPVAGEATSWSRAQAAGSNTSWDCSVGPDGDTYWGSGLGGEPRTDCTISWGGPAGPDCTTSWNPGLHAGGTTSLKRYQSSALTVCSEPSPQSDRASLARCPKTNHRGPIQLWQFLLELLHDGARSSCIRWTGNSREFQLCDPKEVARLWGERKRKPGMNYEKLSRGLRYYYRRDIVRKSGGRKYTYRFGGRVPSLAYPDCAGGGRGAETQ
# Method in brief: as §1
# ELF3 = target: T11, ELF3 (Homo sapiens, UniProt P78545 1-371); settings: protein: recombinant; tags: N-terminal GST; dsDNA, one strand shown
# T11 sequence: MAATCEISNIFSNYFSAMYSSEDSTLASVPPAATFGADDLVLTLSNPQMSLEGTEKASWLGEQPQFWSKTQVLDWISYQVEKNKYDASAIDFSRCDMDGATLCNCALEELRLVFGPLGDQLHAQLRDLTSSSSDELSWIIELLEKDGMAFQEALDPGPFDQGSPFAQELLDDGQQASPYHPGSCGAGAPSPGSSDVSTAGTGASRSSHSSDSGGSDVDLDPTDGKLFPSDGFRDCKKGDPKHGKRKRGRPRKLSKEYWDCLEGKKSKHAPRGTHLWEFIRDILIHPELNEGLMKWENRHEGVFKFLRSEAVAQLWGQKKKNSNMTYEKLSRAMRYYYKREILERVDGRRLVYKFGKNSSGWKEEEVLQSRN
# Method in brief: as §1
# CRX = CRX (Homo sapiens, UniProt O43186 1-299); settings: protein: recombinant; tags: N-terminal GST; dsDNA, one strand shown
# Method in brief: as §1
# ETV1 = ETV1 (Homo sapiens, UniProt P50549 1-477); settings: protein: recombinant; tags: N-terminal GST; dsDNA, one strand shown
# Method in brief: as §1
# ETV1, sequence (P50549 whole entry): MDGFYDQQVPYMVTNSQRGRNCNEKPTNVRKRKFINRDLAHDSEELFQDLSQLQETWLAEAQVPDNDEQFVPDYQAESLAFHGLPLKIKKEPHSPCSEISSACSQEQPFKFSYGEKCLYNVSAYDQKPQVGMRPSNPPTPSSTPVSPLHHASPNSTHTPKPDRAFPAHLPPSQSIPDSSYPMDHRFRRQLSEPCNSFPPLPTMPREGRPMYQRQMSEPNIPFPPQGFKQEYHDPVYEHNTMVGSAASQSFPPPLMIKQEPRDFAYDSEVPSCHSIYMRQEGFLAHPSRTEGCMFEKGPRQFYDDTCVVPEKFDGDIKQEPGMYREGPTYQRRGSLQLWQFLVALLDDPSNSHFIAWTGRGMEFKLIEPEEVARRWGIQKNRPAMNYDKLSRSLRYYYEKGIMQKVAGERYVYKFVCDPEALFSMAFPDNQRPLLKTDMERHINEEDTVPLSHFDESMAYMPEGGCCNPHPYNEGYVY
# HSF1, sequence (Q00613 whole entry): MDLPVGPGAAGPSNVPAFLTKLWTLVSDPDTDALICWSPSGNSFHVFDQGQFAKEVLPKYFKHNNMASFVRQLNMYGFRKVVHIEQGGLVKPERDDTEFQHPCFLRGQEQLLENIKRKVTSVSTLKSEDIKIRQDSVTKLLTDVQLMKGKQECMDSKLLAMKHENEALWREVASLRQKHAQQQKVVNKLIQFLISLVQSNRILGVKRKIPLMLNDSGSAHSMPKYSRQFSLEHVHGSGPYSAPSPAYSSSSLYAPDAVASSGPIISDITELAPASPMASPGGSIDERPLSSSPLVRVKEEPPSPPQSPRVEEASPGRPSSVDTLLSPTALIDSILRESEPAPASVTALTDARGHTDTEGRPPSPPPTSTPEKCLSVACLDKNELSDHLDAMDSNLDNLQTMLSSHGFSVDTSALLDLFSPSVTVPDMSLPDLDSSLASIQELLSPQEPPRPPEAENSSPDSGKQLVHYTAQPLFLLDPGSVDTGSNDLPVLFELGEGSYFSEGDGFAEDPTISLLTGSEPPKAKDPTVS
# ELF1, sequence (P32519 whole entry): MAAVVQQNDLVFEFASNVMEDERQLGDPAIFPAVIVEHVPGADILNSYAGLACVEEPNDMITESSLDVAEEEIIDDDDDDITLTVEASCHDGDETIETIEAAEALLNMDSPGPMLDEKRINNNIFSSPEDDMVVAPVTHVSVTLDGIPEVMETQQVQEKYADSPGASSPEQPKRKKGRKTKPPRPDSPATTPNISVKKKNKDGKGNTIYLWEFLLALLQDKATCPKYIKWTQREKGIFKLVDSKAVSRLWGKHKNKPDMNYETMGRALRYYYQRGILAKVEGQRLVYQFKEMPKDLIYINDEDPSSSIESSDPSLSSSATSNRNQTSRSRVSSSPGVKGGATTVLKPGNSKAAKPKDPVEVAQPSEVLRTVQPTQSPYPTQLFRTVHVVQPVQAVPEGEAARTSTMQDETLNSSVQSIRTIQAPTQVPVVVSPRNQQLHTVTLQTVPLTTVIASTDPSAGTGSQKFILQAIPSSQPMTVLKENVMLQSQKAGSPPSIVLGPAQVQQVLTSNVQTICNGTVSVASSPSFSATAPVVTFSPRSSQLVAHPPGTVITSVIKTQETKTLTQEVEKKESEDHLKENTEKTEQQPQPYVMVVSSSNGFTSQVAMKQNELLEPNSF
# CRX, sequence (O43186 whole entry): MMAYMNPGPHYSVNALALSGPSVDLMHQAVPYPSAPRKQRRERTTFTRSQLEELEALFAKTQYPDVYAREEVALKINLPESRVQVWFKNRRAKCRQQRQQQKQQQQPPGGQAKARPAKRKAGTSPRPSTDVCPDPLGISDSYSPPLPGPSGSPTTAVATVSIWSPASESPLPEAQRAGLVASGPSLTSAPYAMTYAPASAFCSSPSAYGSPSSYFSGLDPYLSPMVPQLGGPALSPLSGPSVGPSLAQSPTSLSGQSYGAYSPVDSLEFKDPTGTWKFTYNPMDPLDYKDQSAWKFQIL
# SPIB, sequence (Q01892 whole entry): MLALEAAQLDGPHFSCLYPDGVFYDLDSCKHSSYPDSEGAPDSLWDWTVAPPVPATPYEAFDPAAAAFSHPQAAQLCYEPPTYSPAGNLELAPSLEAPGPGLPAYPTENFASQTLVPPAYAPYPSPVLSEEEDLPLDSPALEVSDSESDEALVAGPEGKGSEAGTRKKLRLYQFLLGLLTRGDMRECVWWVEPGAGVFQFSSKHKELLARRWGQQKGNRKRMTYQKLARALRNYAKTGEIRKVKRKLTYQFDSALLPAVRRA
# ETV5, sequence (P41161 whole entry): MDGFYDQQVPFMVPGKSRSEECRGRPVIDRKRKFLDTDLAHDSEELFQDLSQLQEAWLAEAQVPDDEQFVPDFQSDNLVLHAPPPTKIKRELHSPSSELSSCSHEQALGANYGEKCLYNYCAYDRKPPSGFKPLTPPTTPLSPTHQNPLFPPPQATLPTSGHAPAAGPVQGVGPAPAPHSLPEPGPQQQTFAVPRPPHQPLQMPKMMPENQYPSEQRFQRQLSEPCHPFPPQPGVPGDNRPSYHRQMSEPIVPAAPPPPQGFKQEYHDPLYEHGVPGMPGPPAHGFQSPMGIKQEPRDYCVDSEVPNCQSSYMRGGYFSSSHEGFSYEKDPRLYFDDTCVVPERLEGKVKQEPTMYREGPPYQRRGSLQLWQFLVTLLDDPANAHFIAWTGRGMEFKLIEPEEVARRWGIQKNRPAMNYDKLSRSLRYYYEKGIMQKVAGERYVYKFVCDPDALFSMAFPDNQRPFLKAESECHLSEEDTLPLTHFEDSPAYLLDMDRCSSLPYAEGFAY
# ELF4, sequence (Q99607 whole entry): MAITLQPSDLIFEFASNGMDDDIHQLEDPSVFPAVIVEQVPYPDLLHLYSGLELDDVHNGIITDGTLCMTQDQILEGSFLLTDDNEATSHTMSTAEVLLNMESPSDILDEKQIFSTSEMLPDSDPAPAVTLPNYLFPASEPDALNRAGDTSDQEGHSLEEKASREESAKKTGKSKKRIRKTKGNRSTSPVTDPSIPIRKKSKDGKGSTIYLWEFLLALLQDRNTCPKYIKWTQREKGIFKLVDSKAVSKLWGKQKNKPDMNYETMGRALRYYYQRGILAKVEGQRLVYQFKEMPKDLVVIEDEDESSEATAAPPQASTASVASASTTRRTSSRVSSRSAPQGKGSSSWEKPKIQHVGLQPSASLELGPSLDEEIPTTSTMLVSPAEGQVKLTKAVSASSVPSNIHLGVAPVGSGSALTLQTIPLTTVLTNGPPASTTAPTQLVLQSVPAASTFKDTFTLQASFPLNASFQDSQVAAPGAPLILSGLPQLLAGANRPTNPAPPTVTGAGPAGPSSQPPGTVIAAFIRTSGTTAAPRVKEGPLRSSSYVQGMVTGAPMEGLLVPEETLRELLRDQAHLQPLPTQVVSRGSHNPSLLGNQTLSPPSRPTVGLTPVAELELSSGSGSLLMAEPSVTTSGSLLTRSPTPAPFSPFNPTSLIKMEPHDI
sequence,measurement,setting,value
CCCTTT,binding signal,FLI1,"1.47 fold enrichment (6-mer frequency, TF over GST control)"
same,binding signal,ELK1,"1.36 fold enrichment (6-mer frequency, TF over GST control)"
same,binding signal,GABPA,"1.51 fold enrichment (6-mer frequency, TF over GST control)"
same,binding signal,ERG,"1.45 fold enrichment (6-mer frequency, TF over GST control)"
same,binding signal,ELF1,"1.36 fold enrichment (6-mer frequency, TF over GST control)"
same,binding signal,EHF,"1.35 fold enrichment (6-mer frequency, TF over GST control)"
same,binding signal,SPI1,"1.96 fold enrichment (6-mer frequency, TF over GST control)"
same,binding signal,SPIB,"1.49 fold enrichment (6-mer frequency, TF over GST control)"
same,binding signal,ELK3,"1.43 fold enrichment (6-mer frequency, TF over GST control)"
same,binding signal,FEV,"1.46 fold enrichment (6-mer frequency, TF over GST control)"
same,binding signal,ETV5,"1.45 fold enrichment (6-mer frequency, TF over GST control)"
same,binding signal,HSF1,"1.25 fold enrichment (6-mer frequency, TF over GST control)"
same,binding signal,SPIC,"1.34 fold enrichment (6-mer frequency, TF over GST control)"
same,binding signal,ELF4,"1.49 fold enrichment (6-mer frequency, TF over GST control)"
same,binding signal,ELK4,"1.34 fold enrichment (6-mer frequency, TF over GST control)"
same,binding signal,ETV2,"1.33 fold enrichment (6-mer frequency, TF over GST control)"
same,binding signal,ELF3,"1.68 fold enrichment (6-mer frequency, TF over GST control)"
same,binding signal,CRX,"1.35 fold enrichment (6-mer frequency, TF over GST control)"
same,binding signal,ETV1,"1.4 fold enrichment (6-mer frequency, TF over GST control)"
